Experimental data published in the supplement of paper PMC6555819.

Assays:
Assay in all cases: PBM binding z-score (relative to random genomic background probes); higher = stronger binding; sequences stand for … in GC…GCGATTGACAGCGTAGAATGAAGG
[1] = test system: FXR:RXRa (NR concentration 270 nM, RXRa partner concentration 90 nM)
Summary of the method: (§1)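 Ligand-free nuclear receptor dimers were bound for 1 h to custom Agilent 4×180K protein-binding microarrays. Detection used antibodies against each partner (one per run). Binding z-scores rest on regression-normalized fluorescence, with random background probes as the reference.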

[2] = test system: LXRa:RXRa (NR concentration 270 nM, RXRa partner concentration 90 nM)
Summary of the method: as §1

[3] = test system: LXRa homodimer (NR concentration 270 nM)
Summary of the method: as §1

[4] = test system: LXRb:RXRa (NR concentration 270 nM, RXRa partner concentration 90 nM)
Summary of the method: as §1

[5] = test system: LXRb homodimer (NR concentration 270 nM)
Summary of the method: as §1

[6] = test system: PPARa:RXRa (NR concentration 270 nM, RXRa partner concentration 90 nM)
Summary of the method: as §1

[7] = test system: PPARg:RXRa (NR concentration 180 nM, RXRa partner concentration 90 nM)
Summary of the method: as §1

[8] = test system: PPARg:RXRa 270nM:90nM, anti-RXR (NR concentration 270 nM, RXRa partner concentration 90 nM)
Summary of the method: as §1

[9] = test system: PPARg:RXRa 30nM:10nM, anti-RXR (NR concentration 30 nM, RXRa partner concentration 10 nM)
Summary of the method: as §1

[10] = test system: PPARg:RXRa 90nM:30nM, anti-RXR (NR concentration 90 nM, RXRa partner concentration 30 nM)
Summary of the method: as §1

[11] = test system: PPARg:RXRa DBDmut IVT, anti-RXR (DBD mutation: RXRa K156A/R161A, NR concentration 270 nM, RXRa partner concentration 90 nM)
Summary of the method: as §1

[12] = test system: PPARg:RXRa IVT, anti-PPARg (NR concentration 270 nM, RXRa partner concentration 90 nM)
Summary of the method: as §1

[13] = test system: PPARg DBDmut:RXRa IVT, anti-PPARg (DBD mutation: PPARg1 K132A/R137A, NR concentration 270 nM, RXRa partner concentration 90 nM)
Summary of the method: as §1

[14] = test system: PPARg DBDmut IVT, anti-PPARg (DBD mutation: PPARg1 K132A/R137A, NR concentration 270 nM)
Summary of the method: as §1

[15] = test system: PPARg homodimer (NR concentration 180 nM)
Summary of the method: as §1

[16] = test system: PXR:RXRa (NR concentration 270 nM, RXRa partner concentration 90 nM)
Summary of the method: as §1

[17] = test system: PXR homodimer (NR concentration 270 nM)
Summary of the method: as §1

[18] = test system: RARa:RXR (NR concentration 270 nM, RXRa partner concentration 90 nM)
Summary of the method: as §1

[19] = test system: RARa homodimer (NR concentration 270 nM)
Summary of the method: as §1

[20] = test system: RARb:RXRa (NR concentration 270 nM, RXRa partner concentration 90 nM)
Summary of the method: as §1

| Sequence | PBM binding z-score [1] | PBM binding z-score [2] | PBM binding z-score [3] | PBM binding z-score [4] | PBM binding z-score [5] | PBM binding z-score [6] | PBM binding z-score [7] | PBM binding z-score [8] | PBM binding z-score [9] | PBM binding z-score [10] | PBM binding z-score [11] | PBM binding z-score [12] | PBM binding z-score [13] | PBM binding z-score [14] | PBM binding z-score [15] | PBM binding z-score [16] | PBM binding z-score [17] | PBM binding z-score [18] | PBM binding z-score [19] | PBM binding z-score [20] |
| --- | --- | --- | --- | --- | --- | --- | --- | --- | --- | --- | --- | --- | --- | --- | --- | --- | --- | --- | --- | --- |
| CCTACTGGGCCAAGGTCACTGATCAGTCAAAGCA | 3.03 | 2.64 | 0.281 | 2.79 | -0.518 | 4.1 | 4.17 | 4.62 | 2.22 | 3.93 | 4.22 | 4.98 | -0.183 | -0.598 | 2.26 | 3.02 | 0.241 | 3.49 | 0.0362 | 3.73 |
| TGAATGAGGTTGTAAGATCAGGGAACGTTGCAAA | -0.0998 | -0.208 | -0.429 | -0.35 | 0.0245 | 0.282 | -0.0383 | 0.349 | 0.261 | 0.21 | -0.831 | -0.0172 | 0.744 | -0.354 | -0.324 | -0.125 | -0.318 | 0.203 | -0.183 | 0.0234 |
| TCATCTAGGTAAAAGGTGAAAGTCGGTGTGGTAA | 1.68 | 1.89 | 0.186 | 1.97 | 0.11 | 5.64 | 10 | 9.2 | 8.75 | 10.8 | 5.49 | 5.73 | 2.1 | 1.06 | 2.69 | 1.53 | 0.241 | 2.8 | 1.26 | 2.15 |
| TCTAGTTGGTTAAAGGTCACACACTCGAAATGCG | 5.51 | 5.54 | 4.45 | 5.47 | 2.22 | 6.63 | 9.55 | 8.64 | 8.96 | 9.31 | 3.15 | 5.25 | 1.74 | 2.83 | 4.61 | 5.24 | 1.86 | 6.06 | 4.25 | 4.77 |
| GCTATTAGTTGAAAGGACAACCGAATGATTCTCG | -0.0393 | -0.0503 | -0.151 | -0.41 | -0.0299 | 0.0455 | 0.857 | 1.45 | 0.556 | 0.958 | 0.447 | -0.166 | 0.553 | 0.18 | 0.735 | -0.372 | 0.0666 | -0.189 | 1.02 | 1.32 |
| TCTAGTTGGTGAAAGGTCACACACTCGAAATGCG | 5.7 | 5.73 | 3.63 | 5.31 | 1.6 | 6.32 | 10.8 | 9.75 | 9.91 | 11.4 | 2.69 | 5.86 | 2.76 | 2.05 | 7.7 | 5.97 | 2.06 | 7.3 | 4.58 | 4.79 |
| ACTAGCAGGCCAAGCGTCACTCAAGATTAGTCCG | -0.5 | -0.376 | -0.471 | -0.815 | -0.983 | 0.102 | 1.12 | 1.84 | 0.377 | 1.73 | 1.13 | 0.488 | 0.0158 | -0.899 | -0.388 | -0.885 | -0.421 | -0.946 | -1.3 | 0.43 |
| ACTTGCGGGTCAACGAGGTTATAGCACGCGTATA | 6.24 | 4.45 | 0.548 | 4.2 | 0.327 | 5.46 | 5.47 | 5.43 | 2.04 | 4.42 | 5.15 | 4.85 | 1.36 | 0.482 | 2.04 | 4.86 | 3.57 | 5.03 | 1.02 | 3.83 |
| CGAACTAGGTCATCCCGGACAGTGAATACATTGA | 4.18 | 2.56 | 0.912 | 2.09 | 0.361 | 4.71 | 7.36 | 6.47 | 3.85 | 6.17 | 7.94 | 8.33 | 3.25 | 4.44 | 4.1 | 1.56 | 0.96 | 2.24 | 1.88 | 3.69 |
| CCGACTGGGGCAAAGATTACCATACTCAGTACGA | -0.494 | -0.583 | -0.45 | -0.138 | -1.19 | 1.89 | 4.52 | 5.48 | 3.98 | 6.06 | 4.42 | 3.1 | -0.00287 | -0.543 | 0.462 | -0.644 | -0.342 | -0.848 | -0.293 | 0.284 |
| GCTCGTAGATCAAGGTTAAGAAAGACTAAGCTAA | -0.496 | 0.698 | -0.704 | 0.341 | -1.05 | 1.03 | -0.16 | 0.485 | -0.162 | 0.0383 | -0.49 | -0.249 | -1.42 | -0.839 | -1.01 | 0.125 | -0.272 | 0.412 | -0.428 | 0.601 |
| GCGACTGGGGCATAAGCAGGTTACCATAACTTAA | -0.0719 | 0.177 | -0.305 | 0.583 | -0.304 | 1.24 | 1.62 | 2.1 | 0.29 | 1.26 | 3.36 | 3.18 | -0.0704 | -1.04 | 0.497 | 0.0393 | -0.431 | 0.498 | -0.34 | 0.653 |
| CCTAGTTGGTCAAGGTCATACACGCTATAGGTAC | 4.77 | 4.27 | 2.86 | 3.52 | 0.89 | 3.97 | 2.79 | 3.21 | 1.22 | 2.74 | 2.28 | 3.11 | 0.777 | 1.26 | 3.11 | 4.21 | 3.04 | 4.33 | 2.79 | 4.04 |
| ACTCTTAGTTGACTTAGGGCAACCGATACGACGC | 0.556 | 0.443 | 0.285 | 0.398 | 0.941 | 0.448 | 0.905 | 0.0993 | 0.38 | 0.299 | 0.723 | 0.491 | 1.1 | 1.39 | 0.782 | 0.578 | 0.291 | 0.777 | 0.704 | 1.04 |
